According to publication PMC4336329 (PLoS ONE, 2015):
Out of some 310,000 compounds screened, about 14,000 (4.5%) showed an effect of 50% or more. The effect is printed as a negative number. The entries come from a sample that favours strong results as a whole.

Molecular target: human ether-à-go-go-related gene (hERG) potassium channel (human, UniProt Q12809)
Test: primary screen, population patch clamp on CHO cells stably expressing hERG; higher = less effect of the substance
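Note: peak tail current of the secondary pulse compared with the same well before compound.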

Sequence of human ether-à-go-go-related gene (hERG) potassium channel (Q12809 whole entry, looked up): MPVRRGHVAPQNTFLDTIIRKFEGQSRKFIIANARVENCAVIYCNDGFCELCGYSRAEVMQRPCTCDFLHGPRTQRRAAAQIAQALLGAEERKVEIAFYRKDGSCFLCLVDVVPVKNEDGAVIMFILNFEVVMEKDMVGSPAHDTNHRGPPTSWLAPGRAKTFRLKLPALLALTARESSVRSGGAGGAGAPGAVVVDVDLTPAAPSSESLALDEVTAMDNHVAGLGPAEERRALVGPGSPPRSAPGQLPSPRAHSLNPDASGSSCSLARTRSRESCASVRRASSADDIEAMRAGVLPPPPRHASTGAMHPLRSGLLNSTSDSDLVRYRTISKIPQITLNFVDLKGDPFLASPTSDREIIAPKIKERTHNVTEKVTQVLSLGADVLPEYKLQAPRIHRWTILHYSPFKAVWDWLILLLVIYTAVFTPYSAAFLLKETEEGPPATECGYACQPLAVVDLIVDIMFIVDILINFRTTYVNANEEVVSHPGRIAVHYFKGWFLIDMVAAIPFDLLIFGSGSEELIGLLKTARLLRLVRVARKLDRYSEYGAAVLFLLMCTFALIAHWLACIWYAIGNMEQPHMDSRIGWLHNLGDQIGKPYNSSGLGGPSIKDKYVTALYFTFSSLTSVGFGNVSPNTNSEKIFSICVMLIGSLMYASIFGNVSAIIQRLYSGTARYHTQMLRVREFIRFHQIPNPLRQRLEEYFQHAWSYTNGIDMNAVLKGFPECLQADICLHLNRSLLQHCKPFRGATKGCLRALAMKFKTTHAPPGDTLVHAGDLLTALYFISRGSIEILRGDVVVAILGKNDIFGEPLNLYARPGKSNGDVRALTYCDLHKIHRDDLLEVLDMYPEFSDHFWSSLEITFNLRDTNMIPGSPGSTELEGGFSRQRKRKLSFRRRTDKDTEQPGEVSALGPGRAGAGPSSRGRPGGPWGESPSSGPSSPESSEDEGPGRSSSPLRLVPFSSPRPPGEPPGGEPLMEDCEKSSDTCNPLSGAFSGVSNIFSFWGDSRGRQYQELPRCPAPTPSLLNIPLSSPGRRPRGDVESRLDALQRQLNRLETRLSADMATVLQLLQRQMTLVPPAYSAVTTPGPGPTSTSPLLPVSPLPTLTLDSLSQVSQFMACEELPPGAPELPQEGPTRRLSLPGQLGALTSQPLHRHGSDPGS

Row | SMILES | hERG current change (%, negative = inhibition) at 10uM
1 | CC(NC(=O)COC(=O)c1cccs1)c1ccccc1 (stereo not drawn) | 23%
2 | CCN(Cc1ccccc1)C(=O)Cn1cnc2c1c(=O)n(C)c(=O)n2C | -16.1%
3 | O=C(Cc1ccccc1)NCC(=O)N1CCN(c2ccccc2)CC1 | 5.93%
4 | CC(C)CN1CCN(Cc2ccc(F)cc2Cl)CC1CCO (stereo not drawn) | -34.4%
5 | COc1ccccc1C(=O)COC(=O)CSC(C)C(=O)Nc1cc(C)on1 (stereo not drawn) | -13.7%
6 | Cc1ccc(CCNC(=O)C23CN(Cc4ccccc4)CC2C(c2cccc([N+](=O)[O-])c2)=NO3)cc1 (stereo not drawn) | -14.8%
7 | CSc1ccccc1NC(=O)c1ccc(N2CC3CC(C2)c2cccc(=O)n2C3)c(NC(=O)c2ccncc2)c1 (stereo not drawn) | -30.1%
8 | COc1cc(-c2c(-c3cc(OC)c(OC)c(OC)c3)noc2C)ccc1F | 13.6%
9 | COc1ccc(-n2c(=O)c3ccccc3n(CC(=O)c3ccccc3)c2=O)cc1OC | -1.32%
10 | O=C(N/N=C\c1cccc(Cl)c1)c1ccc(Cn2cccn2)o1 | -71.2%
11 | CC(=O)Nc1ccc(C(=O)OCC(=O)Nc2ccc([N+](=O)[O-])cc2C(F)(F)F)cc1 | 7.22%
12 | CC(C)(C)c1ccc(Cn2c(=O)cnc3ccccc32)cc1 | -4.85%
13 | Cc1cccc(-c2nnc(SCC#N)n2-c2ccccc2)c1 | -54.7%
14 | Cc1sc2ncn(CC(=O)NCCCC(=O)N3CCN(c4ccccc4F)CC3)c(=O)c2c1C | -20.9%
15 | CC(C)(C)n1nnnc1CN(Cc1cccnc1)Cc1ccccc1Cl | -33%
16 | O=C(NCCc1cccc(C(F)(F)F)c1)C1CCC(=O)N(Cc2ccc(Cl)cc2)C1 (stereo not drawn) | -59%
17 | Cc1ccc(C(=O)O/N=C\c2ccc(N3CCCCC3)c([N+](=O)[O-])c2)cc1 | 12.8%
18 | CCOC(=O)CSc1nnc(CNC(=O)c2ccccc2OC)n1-c1ccc(OC)cc1 | -28.8%
19 | Cc1ccc(C(=O)NC(C)c2ccc(-n3ccnc3)cc2)cc1S(=O)(=O)N1CCOCC1 (stereo not drawn) | -65.1%
20 | O=C(CSc1ccc(Cl)cc1)N1CCN(c2ncc(C(F)(F)F)cc2Cl)CC1 | -26%
21 | O=C(NCC1CCCCC1)c1cc(S(=O)(=O)N2CCCCC2)ccc1N1CCOCC1 | -7.89%
22 | COc1ccc(C2C(C#N)=C(N)Nc3onc(C(C)(C)C)c32)c(OC)c1 (stereo not drawn) | 3.15%
23 | O=C(c1ccc(F)cc1)N1CCCCC(Sc2nnc3ccccn23)C1=O (stereo not drawn) | -59.9%
24 | Cc1ccc(C)c(S(=O)(=O)N2CCN(C(=O)CNC(=O)c3ccc4ccccc4c3)CC2)c1 | -28.1%
25 | O=C(CN1CCN(Cc2ccc(F)cc2)CC1)NCc1ccccc1 | -27.5%

Row | SMILES | hERG current change (%, negative = inhibition) at 10uM
26 | CC(C)CNC(=O)c1ccccc1SCC(=O)NC12CC3CC(CC(C3)C1)C2 | -5.62%
27 | COc1ccc(N(C(=O)c2ccncc2)S(=O)(=O)c2ccc(Cl)cc2)cc1 | -26.4%
28 | O=C(Nc1cccc(-c2csc(Nc3cccc(C(F)(F)F)c3)n2)c1)c1cc([N+](=O)[O-])cc(C(F)(F)F)c1 | 5.05%
29 | N#Cc1c(SCC(N)=O)nsc1SCc1ccc(Cl)cc1 | -0.34%
30 | CCOc1ccc(N(CC(=O)NCc2ccc(Cl)cc2)S(=O)(=O)c2ccccc2)cc1 | 20.4%
31 | Cc1ccc(-n2c(SCCN)nnc2-c2cccc(C)c2)cc1.O=C(O)C(=O)O | -38%
32 | CCCN(C(=O)C(C)Oc1cccc(Cl)c1)c1c(N)n(Cc2ccccc2)c(=O)[nH]c1=O (stereo not drawn) | 1.41%
33 | O=C(c1cc(-c2ccc(Cl)cc2)n(-c2ccc(Cl)cc2Cl)n1)N1CCOCC1 | -79.6%
34 | N#CC1=C(N)Oc2cc(N)ccc2C1c1ccc(F)cc1F (stereo not drawn) | -22.9%
35 | O=C(CCc1c[nH]c2ccccc12)OCc1ccc(Br)cc1 | 10.2%
36 | CC(=O)NN1C(=O)/C(=C/c2ccc(Br)o2)SC1=S | 2.1%
37 | CCO[C@@H]1OC(C(=O)O)=C[C@H](c2cn(C(C)=O)c3ccccc23)[C@H]1CCCO | 13.7%
38 | O=C(Nc1ccc(Cl)cn1)c1ccccc1F | -1.25%
39 | O=C1c2ccccc2N(Cc2ccc(Cl)cc2)C2=NCCN12 | -13.5%
40 | COc1cccc(C2C(C(=O)c3cc4ccccc4o3)=C(O)C(=O)N2CCN(C)C)c1OC (stereo not drawn) | 0.215%
41 | C(=NCCCN1CCOCC1)c1ccc2c(c1)OCO2 | 15.7%
42 | O=C(N/N=C\c1ccc(COc2ccc([N+](=O)[O-])cc2)o1)c1cccc(Cl)c1 | 4.17%
43 | CN(C1CCS(=O)(=O)C1)S(=O)(=O)c1cccs1 (stereo not drawn) | -51.6%
44 | Cc1c(C(=O)Nc2ccc(OCc3ccccc3)cc2)cccc1[N+](=O)[O-] | -0.125%
45 | Cc1cccc(C2c3[nH]c4ccccc4c3CCN2C(=O)Cc2n[nH]c(C)n2)n1 (stereo not drawn) | 5.57%
46 | C=CCc1ccc(OCCCCN2CC(C)OC(C)C2)c(OC)c1.O=C(O)C(=O)O (stereo not drawn) | -25.8%
47 | O=C(Cc1ccsc1)NNC(=O)c1ccccc1O | 7.87%
48 | Cc1cc(OCCCN2CCN(Cc3ccccc3)CC2)ccc1[N+](=O)[O-].O=C(O)C(=O)O | -71.5%
49 | COc1cccc2cc(C(=O)NCc3ccc(Cl)cc3)c(=O)oc12 | 14.4%
50 | CC(C)Oc1ccc(C(=O)CCN2CCCCC2)cc1 | -20.9%

Row | SMILES | hERG current change (%, negative = inhibition) at 10uM
51 | CC(C)CCN1CCN(C/C=C/c2ccco2)CC1CCO (stereo not drawn) | -57.1%
52 | Cc1ccc2c(c1)C1CN(C)CCC1N2Sc1ccccc1[N+](=O)[O-] (stereo not drawn) | -62.8%
53 | O=C(c1ccccc1[N+](=O)[O-])N1CCC2(CC1)OCCO2 | 3.53%
54 | Fc1ccc(N2CCN(c3nc(-c4ccco4)cc(C(F)(F)F)n3)CC2)cc1 | 15.2%
55 | CCC1Oc2ccc(C)cc2N(CC(=O)NCc2cccc(OC)c2)C1=O (stereo not drawn) | -8.94%
56 | O=C(c1ccc(-n2cnnn2)cc1)N1CCN(C(c2ccccc2)c2ccccc2)CC1 | -64.7%
57 | O=C(c1cc(-c2ccc(Cl)cc2)n(-c2ccc(Cl)c(Cl)c2)n1)N1CCOCC1 | -57%
58 | Cc1ccc2c(c1)N(C(=O)CCC(=O)NCCCN1CCOCC1)CCO2 | 5.17%
59 | Nc1scc[n+]1Cc1cccc2cccnc12.[Br-] | -12.3%
60 | O=C(/C=C/c1ccccc1)N1CCN(c2ccc([N+](=O)[O-])c(N3CCOCC3)c2)CC1 | -54.3%
61 | COc1ccc(/C=N\NC(=O)CCN2CCN(c3ccccc3)CC2)cc1OC | -56.9%
62 | Cc1cc(CNC(=O)C2CCC(=O)N(CCc3ccc(Cl)cc3)C2)no1 (stereo not drawn) | -39.7%
63 | Cc1c(C(=O)Nc2nnc(C3CC3)s2)oc2c(Cl)cccc12 | 8.02%
64 | CN(C)/C=N/c1nc2nccc(-c3ccc(F)cc3)n2n1 | 13.8%
65 | CCOC(=O)C1=C(N)OC2=C(C(=O)CC(C)(C)C2)C1c1ccc(C)s1 (stereo not drawn) | -42.3%
66 | c1ccc(-c2ccccc2OCCCCn2ccnc2)cc1 | -26.4%
67 | CC(=O)Nc1c(Nc2ccccc2)c2ccccc2oc1=O | 3.92%
68 | O=C(Nc1ccccc1N1CCN(c2ccccc2)CC1)c1ccccc1 | 8.61%
69 | Cc1cc(NC(=O)Nc2ccc(Cl)cc2)n(C(C)(C)C)n1 | 17.7%
70 | COc1ccc(C(=O)O/N=C(\N)Cc2ccc([N+](=O)[O-])cc2)c(OC)c1 | -57.1%
71 | CCOC(=O)C1CCN(C(=O)c2cc3c(C)cc(C)cc3[nH]2)CC1 | -15.2%
72 | CCOc1cc(N2CCOCC2)c(OCC)cc1NC(=O)CN1C(=O)NC(C)(C2CC2)C1=O (stereo not drawn) | 26.8%
73 | COC(=O)c1cc(CSC(=N)N)ccc1OCCC(C)C.Cl | -3.46%
74 | COc1ccc(N2CCN(CCCNC(=O)CCC(=O)N3CCOc4ccc(Cl)cc43)CC2)cc1 | -70.4%
75 | CCCCOC(=O)c1ccc(NC(=S)N2CCN(c3ncc4c(=O)c(C(=O)O)cn(CC)c4n3)CC2)cc1 | 11.2%

Row | SMILES | hERG current change (%, negative = inhibition) at 10uM
76 | OC(COc1ccc(-c2ccccc2)cc1)CN1CCOCC1 (stereo not drawn) | -19.7%
77 | O=C(O)Cc1ccc(NC(=O)C2CC=CCC2C(=O)O)cc1 (stereo not drawn) | 23.7%
78 | O=C(c1ccco1)N1CCN(C(=O)c2sccc2-c2ccccc2)CC1 | -8.12%
79 | CSCCC(NC(=O)c1ccco1)C(=O)N1CCCCCCC1 (stereo not drawn) | -4.39%
80 | COc1ccccc1-c1nnc(SC)n1C | 36.9%
81 | CNCCc1ccccn1.Cl | 7.88%
82 | Cc1oc(-c2ccc(Cl)cc2)nc1CN1CCCC(C(=O)N2CCOCC2)C1 (stereo not drawn) | -53.8%
83 | COc1ccc(C(=O)NCCCc2nc3ccccc3n2Cc2cc(C)ccc2C)cc1OC | -39.7%
84 | COc1ccc(N2CCN(CCC(=O)c3ccc4ccccc4c3)CC2)cc1 | -11.2%
85 | O=C(c1ccco1)N1CCN(C(c2ccc(Cl)cc2)c2nnnn2Cc2ccccc2)CC1 (stereo not drawn) | -68.2%
86 | CSC1=NCCN1C(=O)COc1ccccc1 | 11.3%
87 | C/C(=N\NC(=O)CSc1nc(C)cc(C)n1)c1ccc([N+](=O)[O-])cc1 | -10.8%
88 | OC(CNCC1COc2ccccc2O1)COc1ccccc1F (stereo not drawn) | 1.11%
89 | CSc1cccc(CN2CCC(n3nccc3NC(=O)C3CC3)CC2)c1 | -51.4%
90 | CN(Cc1ccccc1)C1CCN(Cc2ccccc2[N+](=O)[O-])CC1.O=C(O)C(=O)O | -59.6%
91 | O=C(COc1coc(CN2CCc3ccccc3C2)cc1=O)Nc1cccc([N+](=O)[O-])c1 | 2.89%
92 | CC(=O)c1ccc(NC(=O)C(C)OC(=O)c2ccc(NS(=O)(=O)c3ccc(F)c(F)c3)cc2)cc1 (stereo not drawn) | -6.98%
93 | Cl.OC(CNC1CCCC1)COc1ccc(Cl)cc1 (stereo not drawn) | -9.8%
94 | COc1cccc(NC(=O)N(Cc2cc3cc(C)cc(C)c3[nH]c2=O)CC2COCCO2)c1 (stereo not drawn) | 4.85%
95 | CCn1c(COc2ccc(=O)n(-c3ccccc3)n2)nnc1SCc1cccc(OC)c1 | -39.1%
96 | CCOC(=O)c1c(NC(=O)CSc2cccc[n+]2[O-])sc(C(=O)Nc2ccccc2)c1C | -30.1%
97 | O=C(c1cccc(Cl)c1)N1CCN(C(=O)c2ccco2)CC1 | -8.43%
98 | CCCNC(=O)CN1CCC(c2nc3ccccc3[nH]2)CC1 | 15.6%
99 | O=C1C=C(c2ccc(F)cc2OCc2ccccc2)C[C@@H](c2ccc(Cl)cc2)C1 | 6.91%
